Each structure is given as a SMILES string. Active and inactive are the calls of the source. The call rests on the fitted dose curve; in most records, active means well fitted curve in the direction sought with a large enough effect in the repeat runs; inconclusive means weak or mixed curves; inactive means flat fitted curve, though single readings scatter.

One test in a line: qHTS assay to test for compound auto fluorescence at 460 nm (blue) in HEK293 cells (AID 720678). The following applies: blue autofluorescence 405/460 nm; series mostly up to 91.3 µM. The essentials: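 HEK293 cells (2,000 per well, medium with 10% dialyzed FBS) attached for 4-5 hr at 37C, then received compound and stood overnight at 37C, 5% CO2. Blue fluorescence was read at Ex/Em 405/460 nm and expressed relative to triamterene.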
(In general: In qHTS, concentration-response curves come from the screen itself.)
For the molecule `CC1(C)[C@@H]2CC[C@@]1(C)[C@H](O)C2`, the call was inactive.
On to `CC(C)C1CCC(O)CC1` (stereo not given), for which the molecule was called inactive.
On the same count and under the same terms, then `CC(C)NNC(=O)c1ccncc1`, with “inactive”; and `CC(=O)c1cnccn1`, with “inactive”; and `NC(=O)Cc1cccc2ccccc12`, with “inactive”.
Same read-out and setting: to `C=CN1CCCCCC1=O` belongs “inactive”; to `O=C1NC(=O)C2CC=CCC12` (stereo not given), “inactive”; to `c1coc(CNc2ncnc3nc[nH]c23)c1`, “inactive”.
As for `CC(C)[C@H]1CC[C@@H](C)CC1=O`, the molecule was classed as inactive.
`CC(=O)N1C[C@H](O)C[C@H]1C(=O)O`: the molecule was classed as inactive.
As to `CCCCCCCCN1CCCC1=O`, the outcome was inactive.
As to `CC1=NN(c2cc(S(=O)(=O)O)ccc2Cl)C(=O)C1N=Nc1ccccc1` (stereo not given), the molecule was classed as inactive.
With `CCCCCCCCCCCCCCC(=O)O`, the molecule was called inactive.
As to `COC(=O)Nc1ccc(Cl)c(Cl)c1`, the molecule was classed as inactive.
On the same count and under the same terms, to `Nc1ccccn1` belongs “inactive”; to `CCCCS(=O)(=O)N[C@@H](Cc1ccc(OCCCCC2CCNCC2)cc1)C(=O)O`, “inactive”; to `CC(C)CCCO`, “inactive”.
As for `CC(C)C[C@@H](N)C(=O)O`, the result was inactive.
As for `Clc1cc(Cl)c(Cl)nc1Cl`, the molecule was called inactive.
For `CC(=O)c1ccc2ccccc2c1`, the molecule was called inactive.
For `CCCCCC(C)N` (stereo not given), the molecule was called inactive.
Turning to `CCOC(=O)COc1cc(-n2ncc(C(F)(F)F)c(C)c2=O)c(F)cc1Cl`, the result was inactive.
Still for that read-out and setting: to `O=C(O)Cc1csc(-c2ccc(Cl)cc2)n1` belongs “inactive”.
Consider `C=C(C)C(=O)OCC1CCCO1` (stereo not given), for which the result was inactive.
In the case of `Nc1c2c(nc3c1CCC3)CCCC2`, the molecule was classed as inactive.
Consider `C[N+]1(C)[C@@H]2CC(OC(=O)[C@H](CO)c3ccccc3)C[C@H]1[C@@H]1O[C@@H]12` (stereo not given in full), for which the result was inactive.
As to `CN1CCN(c2cc3c(nn2)Oc2ccccc2N3C)CC1`, the molecule was classed as inactive.
Consider `Cc1cccc(C)c1NC(=O)CC12CCCN1CCC2`, for which the call was inactive.
On to `O=C(O)CCSCCC(=O)O`, for which the call was inactive.
As for `CCOC(=O)CCC(=O)OCC`, the molecule was called inactive.
Take `CCN(CC#N)c1cccc(C)c1`: the molecule was classed as inactive.
Consider `O=C(O)CNC(=O)c1ccc(CO)o1`, for which the outcome was inactive.
Still for that read-out and setting: to `CC(=O)Oc1cccc(C)c1` belongs “inactive”.
The same measure, in the same setting: then `NO`, with “inactive”.
On the same count and under the same terms, to `O=CN(CCO)CCO` belongs “inactive”.
For the molecule `c1ccc(CCc2ccccc2)cc1`, the molecule was classed as inactive.

A short description of another test: qHTS assay to test for compound auto fluorescence at 590 nm (red) in HEK293 cells (AID 720679). As to conditions: red autofluorescence 540/590 nm; series mostly up to 91.3 µM. The essentials: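 HEK293 cells (2,000/well, medium with 10% dialyzed FBS) attached for 4-5 hr at 37C, received 23 nL compound and were incubated overnight at 37C, 5% CO2. Red fluorescence was then read at 540/590nm Ex/Em, referenced to Rose Bengal sodium.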
Turning to `CC1(C)[C@@H]2CC[C@@]1(C)[C@H](O)C2`, the call was inactive.
`CC(C)C1CCC(O)CC1` (stereo not given): the outcome was inactive.
Turning to `CC(C)NNC(=O)c1ccncc1`, the outcome was inactive.
As for `CC(=O)c1cnccn1`, the molecule was called inactive.
On to `NC(=O)Cc1cccc2ccccc12`, for which the molecule was called inactive.
As to `C=CN1CCCCCC1=O`, the molecule was called inactive.
For `O=C1NC(=O)C2CC=CCC12` (stereo not given), the outcome was inactive.
The same measure, in the same setting: then `c1coc(CNc2ncnc3nc[nH]c23)c1`, with “inactive”.
The same measure, in the same setting: then `CC(=O)N1C[C@H](O)C[C@H]1C(=O)O`, with “inactive”; and `CCCCCCCCN1CCCC1=O`, with “inactive”.
On to `CCCCCCCCCCCCCCC(=O)O`, for which the molecule was classed as inactive.
On the same count and under the same terms, then `COC(=O)Nc1ccc(Cl)c(Cl)c1`, with “inactive”; and `Nc1ccccn1`, with “inactive”; and `CCCCS(=O)(=O)N[C@@H](Cc1ccc(OCCCCC2CCNCC2)cc1)C(=O)O`, with “inactive”.
In the case of `CC(C)CCCO`, the call was inactive.
As to `Clc1cc(Cl)c(Cl)nc1Cl`, the result was inactive.
The same measure, in the same setting: then `CC(=O)c1ccc2ccccc2c1`, with “inactive”.
In the case of `CCOC(=O)COc1cc(-n2ncc(C(F)(F)F)c(C)c2=O)c(F)cc1Cl`, the result was inactive.
On the same count and under the same terms, then `C=C(C)C(=O)OCC1CCCO1` (stereo not given), with “inactive”.
Still for that read-out and setting: then `C[N+]1(C)[C@@H]2CC(OC(=O)[C@H](CO)c3ccccc3)C[C@H]1[C@@H]1O[C@@H]12` (stereo not given in full), with “inactive”; and `CN1CCN(c2cc3c(nn2)Oc2ccccc2N3C)CC1`, with “inactive”; and `Cc1cccc(C)c1NC(=O)CC12CCCN1CCC2`, with “inactive”.
On to `O=C(O)CCSCCC(=O)O`, for which the molecule was called inactive.
Regarding `CCOC(=O)CCC(=O)OCC`, the molecule was classed as inactive.
As to `CCN(CC#N)c1cccc(C)c1`, the molecule was called inactive.
Regarding `O=C(O)CNC(=O)c1ccc(CO)o1`, the call was inactive.
As for `CC(=O)Oc1cccc(C)c1`, the result was inactive.
In the case of `NO`, the outcome was inactive.
With `c1ccc(CCc2ccccc2)cc1`, the result was inactive.
